Data taken from PubChem BioAssay AID2551 (National Center for Advancing Translational Sciences (NCATS), 2010).
The whole screen tested about 310,000 compounds, of which about 17,000 (5.5%) were called active. A call without a number means that no potency is given here. Roughly 11% stayed inconclusive and do not appear here. Calls follow the shape of the dose curve; as a rule, active = well fitted inhibition curve with a large enough effect; inconclusive = small, poorly fitted or top-dose-only effect, or effect the other way; inactive = no such curve, though single readings can be large or run the other way. The full list was thinned out, with actives kept by preference.
Also: nearly all actives have a fitted effect of over 60% in size.
Potency is read from the fitted curve at half-maximal effect.

Each compound was assayed against Nuclear receptor ROR-gamma (Mus musculus) (UniProt P51450) (assay: qHTS for inhibitors of ROR gamma transcriptional activity). Conditions: Drosophila S2 Gal4-RORgamma UAS-luciferase reporter, 20 h; series mostly up to 53.6 µM.
Chain of Nuclear receptor ROR-gamma (Mus musculus) (P51450 whole entry, looked up, the tested form may be a part): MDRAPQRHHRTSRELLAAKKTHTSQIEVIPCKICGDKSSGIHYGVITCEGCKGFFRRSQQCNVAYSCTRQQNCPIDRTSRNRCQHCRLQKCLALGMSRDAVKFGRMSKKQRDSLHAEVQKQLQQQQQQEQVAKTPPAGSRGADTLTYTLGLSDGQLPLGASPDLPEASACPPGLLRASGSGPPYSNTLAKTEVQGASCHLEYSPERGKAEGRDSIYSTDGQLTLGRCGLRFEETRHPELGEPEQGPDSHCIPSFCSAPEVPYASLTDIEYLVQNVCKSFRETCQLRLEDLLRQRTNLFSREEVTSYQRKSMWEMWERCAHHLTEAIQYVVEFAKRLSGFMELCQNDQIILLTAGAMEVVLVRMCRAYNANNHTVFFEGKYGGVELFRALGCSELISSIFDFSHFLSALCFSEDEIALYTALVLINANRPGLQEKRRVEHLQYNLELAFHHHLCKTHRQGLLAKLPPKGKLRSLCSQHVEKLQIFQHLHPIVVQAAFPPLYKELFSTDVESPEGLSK
How it was run: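 Compounds are pin-transferred onto Drosophila Schneider cells expressing a copper-inducible Gal4–ROR gamma transactivation domain fusion. After 1 hr, copper sulfate is added to 700 uM final; luciferase is read 20 hr later.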
With `c1ccc(-n2nnnc2-c2cccnc2)cc1` the Potency was “inactive”.
`CN(C)Cc1c(C(=O)N/N=C/c2ccccc2OCc2ccc(F)cc2)nnn1-c1nonc1N` was tested, and the Potency was “inactive”.
In the case of `CCOC(=O)N1CCN(Cc2nc3cc(NC(C)=O)ccc3n2C)CC1`, the Potency is reported as “inactive”.
For `CC(C)c1nnc(NC(=O)COC(=O)/C=C/c2ccc([N+](=O)[O-])cc2)s1`, the Potency was “inactive”.
`Clc1ccc(-c2cc(-c3ccccn3)on2)c(Cl)c1` was tested, and the Potency was 3.98 µM (active).
`CN1CCC(OC(=O)COc2ccc(Cl)cc2Cl)CC1` was tested, and the Potency was “inactive”.
With `CC(=O)N1c2ccc(S(=O)(=O)NCCC(=O)N(C)C3CCCCC3)cc2CC1C` (stereo not given) the Potency was “inactive”.
In the case of `CC(=O)c1cccc(NC(=S)N2CCCC2)c1`, the Potency is reported as “inactive”.
`Cc1cccc(NC(=O)C2CCCN(C(=O)Nc3ccc(F)cc3)C2)c1C` (stereo not given) was tested, and the Potency was “inactive”.
For `Cc1cc(C)cc(NC(=S)NCc2ccc(F)cc2)c1`, the Potency was 2.51 µM (active).
With `NS(=O)(=O)c1ccc(NC(=S)N2CCCC2)cc1` the Potency was “inactive”.
With `CCCN1CCN(C(=O)CCCNC(=O)c2ccc(Cl)cc2)CC1` the Potency was “inactive”.
`Cc1cccc(C)c1NC(=O)CSc1nnc(-c2ccccc2)n1Cc1ccc2c(c1)OCO2` was tested, and the Potency was “inactive”.
`O=S(=O)(NCCc1ccc(Cl)cc1)c1cccs1` was tested, and the Potency was “inactive”.
`Cn1nnnc1SCC(=O)NNC(=O)c1ccc(Br)cc1` was tested, and the Potency was “inactive”.
For `CCC(C)Sc1nc2c(cnn2-c2ccc(F)cc2)c(=O)[nH]1` (stereo not given), the Potency was “inactive”.
For `Cc1cc(S(=O)(=O)Nc2ccc(C(=O)NCC(c3ccco3)N3CCCC3)cc2)ccc1F` (stereo not given), the Potency was “inactive”.
`C=C(C)CNC(=S)N/N=C/c1ccccc1OCC(=O)O` was tested, and the Potency was 10 µM (active).
With `Cc1c(Cl)cccc1NC(=O)NCc1ccc(C)n1C` the Potency was “inactive”.
For `C=CCNC(=S)NNC(=O)c1ccc(Br)o1`, the Potency was 2 µM (active).
In the case of `Cc1cccc(OCC(=O)Nc2ccc(NC(=O)c3ccco3)c(C)c2)c1`, the Potency is reported as “inactive”.
With `CCCCCC1CC(COc2ccccc2)OC1=O` (stereo not given) the Potency was “inactive”.
In the case of `CCOc1cccc(/C=N/NC(=S)NCCN2CCOCC2)c1O`, the Potency is reported as 1.41 µM (active).
With `COc1ccc(-c2noc(CCCC(=O)NC3CCCC3)n2)cc1OC` the Potency was “inactive”.
In the case of `Cc1cc(SCc2c(F)cccc2Cl)nc(=O)[nH]1`, the Potency is reported as “inactive”.
`COc1cccc(CNC(=O)CCCC(=O)Nc2cccc([N+](=O)[O-])c2)c1` was tested, and the Potency was “inactive”.
`CCOC(=O)N1CCN(C(c2cccnc2)c2ccc3cccnc3c2O)CC1` (stereo not given) was tested, and the Potency was 4.47 µM (active).
`COc1ccc(NC(=O)c2cc(-c3ccc(C)cc3)on2)cc1` was tested, and the Potency was “inactive”.
With `C/C(=N\NC(=S)NC(C)C)c1ccc(C(C)(C)C)cc1` the Potency was 1 µM (active).
In the case of `COCCNC(=O)CSc1nc2sccc2c(=O)n1-c1ccccc1`, the Potency is reported as “inactive”.
For `Cc1nonc1NC(=O)c1ccccc1Br`, the Potency was “inactive”.
In the case of `CC1CC(C)CN(S(=O)(=O)c2cccc3nonc23)C1` (stereo not given), the Potency is reported as “inactive”.
`O=C(NCc1ccncc1)C(=O)NCC1OCCN1S(=O)(=O)c1ccc(Br)cc1` (stereo not given) was tested, and the Potency was “inactive”.
In the case of `COc1ccc(NC(=O)C/C(C)=N/NC(=O)c2cnccn2)cc1Cl`, the Potency is reported as “inactive”.
In the case of `Cc1cccc(OCCNC(=S)NC(=O)c2cccnc2)c1`, the Potency is reported as 10 µM (active).
